High-throughput results (PubChem)
EphB4 ephrin blk = EphB4-ephrin-B2 interaction antagonists, primary screen, biochemical, TNYL-RAW peptide probe, fluorescence polarization | EphB4 LBD / TNYL-RAW-Alexa532 peptide | inhibition, % at 7 µM | 0.15% of 97,000 active;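 active means inhibition above the screen-wide mean inhibition plus 3 SD, cut at about 15% in these data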;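 further: 0% = DMSO wells and 100% = excess unlabeled TNYL-RAW peptide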
CYP2C19 act = human CYP2C19 activators, primary screen, biochemical, luminescence. recombinant CYP2C19, luciferin-H EGE luminescence; active compounds read high; 0 = fully inhibited enzyme, 1 = untreated enzyme. activation factor at 5 µM. 96,000 tested, under 10 active;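 active means activation factor of at least 2 at 5 µM in the primary screen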;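 further: 0 = wells with 2.5 mM tranylcypromine and 1 = vehicle-only wells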
CYP2C9 act = human CYP2C9 activators, primary screen, biochemical, luminescence; activation factor at 5 µM; Cytochrome P450 2C9 (Homo sapiens), P11712; 1.4% of 96,000 active; recombinant CYP2C9, luciferin-H conversion; active compounds read high; factor 1 = untreated enzyme, 0 = blocked; AID 1024, 2008;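 active means activation factor of 2 or more for CYP2C9 at a 5 µM dose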;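 further: 0 = sulfaphenazole-blocked wells and 1 = vehicle-only wells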
CYP2C19 inhib = blockers of cytochrome P450 2C19 activity – biochemical, luminescence, ADME assay, primary screen; P33261; CYP2C19 Supersomes, luciferin-H EGE luminescence, 30 min; inhibition, % at 5 µM; 21% of 96,000 active; AID 778, 2007;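 active means CYP2C19 inhibition above a set limit at 5 µM in the primary screen, cut at about 50% in these data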;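 further: plate controls were negative control wells for no effect and 2.5 mM tranylcypromine positive control for full effect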
CYP2C9 inhib = blockers of cytochrome P450 2C9 activity – biochemical, luminescence, ADME assay, primary screen; P11712; inhibition, % at 5 µM; CYP2C9 Supersomes, luciferin-H conversion; 20% of 96,000 active;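 active means blocking of liver enzyme CYP2C9 beyond about 50% at 5 µM, limit read from the data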
Starred values were filed as active, the others as inactive; . = not tested or not shown. Hits are enriched below; roughly 27% of the tested compounds scored in any of these assays.

SMILES	EphB4 ephrin blk	CYP2C19 act	CYP2C9 act	CYP2C19 inhib	CYP2C9 inhib
CCOC(=O)CN(c1ccccn1)S(=O)(=O)c1ccccc1	-3	0.9	1	7	1
CC(C)OC(=O)C(NC(=O)c1ccccc1)=C1CCCCC1	-9	0.9	0.7	14	34
CCCCNc1ccccc1C(=O)OCC(=O)Nc1ccc(S(N)(=O)=O)cc1	-1	0.8	0.1	23	86*
CC1CCCCC1NC(=O)COc1ccc(-n2cnnn2)cc1 (stereo not drawn)	-7	1	0.9	4	10
Oc1ccccc1/C=N/Nc1nccnc1Cl	5	0.3	0.6	72*	43
O=c1nc2ccccc2c2n1CC(CN1CCN(c3ccc(F)cc3)CC1)N2 (stereo not drawn)	3	0.9	0.6	11	38
O=C(Nc1cccc2ccccc12)OC1C=CS(=O)(=O)C1 (stereo not drawn)	1	.	.	.	.
CC(=O)N1CCN(c2ccc([N+](=O)[O-])c(NCC3CCCO3)c2)CC1 (stereo not drawn)	-11	1	0.8	-1	24
Cc1cc(C)nc(N(C#N)CN2C(=O)c3ccccc3C2=O)n1	-6	1.1	2.8*	-5	-180
COC(=O)[C@@H](NC(=O)Nc1ccc(C(C)=O)cc1)C(C)C	2	1	1.1	4	-14
CCOC(=O)C1CCCN(C(=O)CS(=O)(=O)Cc2ccccc2)C1 (stereo not drawn)	7	1	1.1	-1	-7
Cc1c(N2C(=O)CSC23C(=O)Nc2ccccc23)c(=O)n(-c2ccccc2)n1C (stereo not drawn)	1	0.8	1	22	-3
COc1ccc(-c2noc(COc3ccc(C)c(C)c3)n2)cc1OC	-5	0.3	0.6	73*	37
CC(C)(C)NC(=O)c1ccc2c(c1)C(=O)N(C1CCCCC1)C2=O	0	0.4	0.6	57*	39
CC1(C)CC(=O)/C(=C(\O)c2ccccc2)C(=NCCO)C1	2	0.9	1.1	8	-8
C=C(C)Cn1c(CCNC(=O)CCC)nc2ccccc21	.	0.6	1	37	-2
Cc1ccc(-c2noc(C3CCCN(C(=O)C4CCCCC4)C3)n2)o1 (stereo not drawn)	5	0.5	0.4	53*	60*
COC(=O)c1cnn(-c2nc3c(C)cccc3s2)c1C	-1	1	1.1	-1	-12
CCn1c(SCC(=O)Nc2ccc(N(C)C)cc2)nnc1-c1cccc(C)c1	-1	0.3	0.1	73*	86*
COc1ccc(N2CCN(C(=O)c3ccncc3)CC2)cc1	1	0.2	0.6	79*	39
O=C(Nc1nc(=O)c2ccccc2s1)c1ccc(F)cc1	1	.	.	.	.
Cc1cccc(Nc2nnc(SCc3cn4ccsc4n3)s2)c1	-6	0.3	0.4	74*	57*
Cc1ccc(NC(=O)CSc2ncn(-c3ccccc3)n2)cc1C	7	.	.	.	.
CCOC(=O)c1c(C)oc2c1c(C=NCc1ccccn1)c(O)c1ccccc12	.	0.4	0.1	64*	86*
COc1ccc(NC(=S)Nc2ccccn2)c(OC)c1	13	0.7	0.8	33	15
SMILES	EphB4 ephrin blk	CYP2C19 act	CYP2C9 act	CYP2C19 inhib	CYP2C9 inhib
O=C(COC(=O)C12CC3CC(CC(C3)C1)C2)NCCc1ccccc1	2	0.5	0.1	53*	85*
CCn1c(CNC(=O)COc2ccc(C(C)C)cc2)nnc1SCC(=O)Nc1ccccc1C(C)C	-1	0.8	0.7	24	30
Cc1ccccc1NC(=O)COC(=O)CN1C(=O)NC(C)(C)C1=O	0	0.8	0.8	22	16
COc1ccc2nc(N=Nc3ccc(N(C)C)cc3)sc2c1	3	0.4	0.8	58*	21
C(=N\Nc1nc(Nc2ccccc2)nc(N2CCOCC2)n1)/c1c[nH]c2ccccc12	3	0	0.1	100*	88*
COc1ccc(NC(=O)c2cc3c(-c4ccc(OC)c(OC)c4)nn(C)c3s2)cc1OC	2	0.4	0.3	57*	74*
Cc1ccc(/C(N)=N/OC(=O)c2ccc(F)cc2)cc1	-8	0.9	1	10	4
COc1ccc(OC)c(NC(=O)Cn2cc(C(=O)c3ccco3)c3ccccc32)c1	3	0	0	96*	98*
CNS(=O)(=O)c1cccc(C(=O)OCC(=O)c2cc(C)n(-c3ccc4c(c3)OCO4)c2C)c1	4	0.4	0.3	62*	68*
O=C(Cn1cc(/C=N/O)c2ccccc21)N1CCOCC1	5	1.1	1.1	-12	-10
Cc1cc(NC(=O)Nc2ccc(F)c(Cl)c2)no1	-5	0.8	0.8	19	18
CCOC(=O)c1csc(NC(=O)c2ccccc2)n1	0	0.3	0.6	74*	43
CN(C)c1ccc(NC(=O)Cn2cc3c(n2)CCCC3)cc1	.	0.1	1.1	92*	-11
N#CC1=C(N)N2C(=C(C#N)C1c1ccccc1)Sc1ccccc12 (stereo not drawn)	1	1	1.1	3	-6
CC1(C)NC(=O)N(CC(O)CN2CCOCC2)C1=O (stereo not drawn)	9	0.4	0.6	56*	45
Cc1nnc(SCc2cn3ccsc3n2)n(N)c1=O	-3	1.1	0.9	-13	9
Cc1ccccc1S(=O)(=O)Cc1ccc(C(=O)N2CCN(c3cccc(C)c3C)CC2)o1	.	0.5	0.3	49	73*
O=C(Nc1ccc2c(c1)C(=O)N(CC1CCCO1)C2=O)c1ccc(Cl)c(Cl)c1 (stereo not drawn)	1	1.3	0.7	-27	26
COCCCNCCCOc1ccc(Cl)cc1Br	1	0.7	1.1	30	-14
O=C(CNC(=O)Cc1ccccc1)NCC(=O)OCC(=O)c1cccc2ccccc12	-2	0.8	3.6*	22	-257
COc1ccc(CCNC(=O)CN(c2ccc(C)cc2)S(=O)(=O)c2c(C)noc2C)cc1OC	7	0.1	0.6	92*	40
Cn1cccc1C(=O)NC(=O)COC(=O)c1ccc(O)cc1	-1	1	4.1*	4	-313
